IL1B secr inh: qHTS for Inhibitors of Inflammasome Signaling: IL-1-beta AlphaLISA Primary Screen | THP-1 LPS/ATP IL-1B secretion, AlphaLISA, 16 h; hits give low values | activity change, % at 57.5 µM | actives 4.7% (n = 360,000) | AID 743279, 2014; in the data active = activity change below about -50%; inconclusive = mostly about -30% to -49%
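THP-1 cells pretreated 1 hr with compounds (up to 57.5 uM final), then stimulated with LPS (250 ng/mL final) plus ATP (1.25 mM final); secreted IL-1B measured by AlphaLISA after 16 hr, decreased signal indicating inhibition.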
D3 ag: qHTS of D3 Dopamine Receptor Agonist: qHTS; D3R DiscoveRx beta-arrestin cells, luminescence, 90 min; D(3) dopamine receptor (Homo sapiens), P35462; actives 0.58% (n = 410,000); max activation, %; AID 652048, 2013; in the data active = max activation above about 30%
Target sequence (P35462 whole entry, looked up): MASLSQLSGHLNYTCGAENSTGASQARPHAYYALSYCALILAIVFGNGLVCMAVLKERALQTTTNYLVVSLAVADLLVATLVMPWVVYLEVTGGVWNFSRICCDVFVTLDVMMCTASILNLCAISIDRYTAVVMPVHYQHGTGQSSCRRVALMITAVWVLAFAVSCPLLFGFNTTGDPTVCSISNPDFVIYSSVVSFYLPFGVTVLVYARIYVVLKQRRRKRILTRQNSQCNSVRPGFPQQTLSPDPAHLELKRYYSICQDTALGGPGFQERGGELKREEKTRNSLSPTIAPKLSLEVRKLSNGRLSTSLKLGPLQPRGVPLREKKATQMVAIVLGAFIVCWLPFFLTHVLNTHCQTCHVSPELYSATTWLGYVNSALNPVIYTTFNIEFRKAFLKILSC
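Agonist mode: compounds and dopamine controls were applied to plated cells for 90 min at 37 degrees C after an overnight attachment at 1500 cells/well. Luminescent read-out followed 30 - 60 minutes at room temperature with DiscoveRx detection reagent.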
DT40 TDP1 no CPT: qHTS for Inhibitors of human tyrosyl-DNA phosphodiesterase 1 (TDP1): qHTS in cells in absence of CPT; DT40 Tdp1-/- hTDP1 cells, no CPT, ATP luminescence, 48 h; actives 15% (n = 420,000); Potency, µM (doses to about 46.2 µM), most hits filed as inhibitors; note: nearly all actives have a fitted effect of over 55% in size
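Growth of hTDP1-complemented DT40 Tdp1-knockout cells is measured by ATP luminescence after at least 48 hr compound exposure at 37 °C, with DMSO substituting for the 20 nM CPT used in the parallel screen.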
ClpP mod: qHTS Assay for Activators of ClpP; ATP-dependent Clp protease proteolytic subunit (Bacillus subtilis (strain 168)), P80244; purified B. subtilis ClpP, FRET peptide cleavage, 20 min; Potency, µM (top dose mostly 57.5 µM); actives 1.9% (n = 340,000); active = well fitted falling curve with a large enough effect; inconclusive = small, poorly fitted or top-dose-only effect; inactive = no such curve, though single readings can be large or run the other way; note: the source files actives as falling curves though it sought activators and does not explain the sign; nearly all actives have a fitted effect of over 65% in size
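Buffer: 100 mM Tris/HCl pH8, 100 mM KCl, 0.05% low protease BSA, 2.5% glycerol, 0.01% Tween-20. ClpP 10 microg/mL final; 20 min RT; delta FRET normalized to ADEP and DMSO controls.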
TDP1 cell CPT: qHTS for Inhibitors of human tyrosyl-DNA phosphodiesterase 1 (TDP1): qHTS in cells in presence of CPT; chicken DT40 Tdp1-/-;hTDP1 cells + 20 nM CPT, ATP luminescence, 48 h; Potency, µM (doses to about 46.2 µM), actives largely listed as inhibitors; actives 12% (n = 420,000); AID 686979, 2013; note: nearly all actives have a fitted effect of over 55% in size
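Chicken DT40 Tdp1-/- cells stably complemented with human TDP1 were seeded at 400 cells/well in medium containing 20 nM camptothecin, exposed to pin-transferred compounds, and grown at 37 °C for at least 48 hr. Viability was read as ATP luminescence.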
DRD3 antagonist: qHTS of D3 Dopamine Receptor Antagonist: qHTS. D(3) dopamine receptor (Homo sapiens), P35462. D3R cells, DiscoveRx beta-arrestin luminescence, antagonist mode; hits give low values. max response, negative = inhibition, %. actives 2.5% (n = 360,000). AID 652054, 2013; in the data active = max response below about -50%; inconclusive = no clear call, values can overlap the other calls
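Cells expressing the human receptor were seeded at 1500 cells/well, incubated overnight at 37 degrees C in 5% CO2, then exposed to library compounds with dopamine controls for 90 minutes at 37 degrees C before luminescent detection.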
Of the large screens only hits and unclear results are named; the others gave an inactive call. This is a sample that favours compounds with a hit; in the whole collection about 21% have one here. Unless noted, calls come from the whole dose curve; as a rule, active = well fitted inhibition curve with a large enough effect; inconclusive = small, poorly fitted or top-dose-only effect; inactive = flat fitted curve, though single readings scatter.

COc1ccc(N2CC(C(=O)NCCC3=CCCCC3)CC2=O)c(OC)c1 (stereo not drawn)	none
c1ccc(-c2oc3ncnc(NCCCn4ccnc4)c3c2-c2ccccc2)cc1	IL1B secr inh -79, DT40 TDP1 no CPT 18µM, ClpP mod inconclusive, TDP1 cell CPT 23µM
CN1C(=O)c2cccc(NCCCCCCN3C(=O)c4ccccc4C3=O)c2C1=O	IL1B secr inh inconclusive, DT40 TDP1 no CPT 9.2µM, TDP1 cell CPT 20.6µM
CCOC(=O)Cc1cc(-c2ccccc2)nc2ccc3ccccc3c12	DT40 TDP1 no CPT 13µM, TDP1 cell CPT inconclusive
Fc1cccc(Cc2c(-c3cccc(Cl)c3)nc3c(Cl)cc(C(F)(F)F)cn23)c1	none
Cc1cc2oc(=O)cc(CN(C)Cc3ccccc3Cl)c2cc1C	TDP1 cell CPT inconclusive (no result: ClpP mod)
CC1(C)C(=O)Nc2ccccc2N1C(=O)COc1ccccc1C#N	none (no result: ClpP mod)
Cc1nc(N2CCN(Cc3ccccc3)CC2)nc2c1CCC2	DT40 TDP1 no CPT inconclusive, DRD3 antagonist -67 (no result: ClpP mod)
CN(CC(=O)Nc1ccc(S(=O)(=O)N2CCCC2)cc1)Cc1c(F)cccc1Cl	IL1B secr inh -60, DT40 TDP1 no CPT 16µM, TDP1 cell CPT 15µM
COc1cccc(NC(=O)CSc2nc(=O)n(Cc3ccco3)c3c2CCC3)c1	DT40 TDP1 no CPT inconclusive (no result: IL1B secr inh, DRD3 antagonist)
CSCCC(NC(=O)c1ccccc1Cl)C(=O)NCC(c1ccco1)N1CCCCC1 (stereo not drawn)	none (no result: ClpP mod)
COc1ccc(CCNc2ncnc3[nH]ncc23)cc1OC	DT40 TDP1 no CPT 15µM, ClpP mod inconclusive, TDP1 cell CPT 15µM
COc1cc(-c2nc(C(=O)NCC3CCCO3)cc3c2[nH]c2ccccc23)cc(OC)c1OC (stereo not drawn)	D3 ag 33.3, DT40 TDP1 no CPT 7.31µM, TDP1 cell CPT 5.8µM
CN(CCc1ccccc1)C1CCCN(S(=O)(=O)CC(F)(F)F)C1 (stereo not drawn)	IL1B secr inh inconclusive (no result: ClpP mod)
COC(=O)CSc1nc(-c2ccccc2)cc(-c2ccco2)c1C#N	ClpP mod 25µM
Cc1nc(-c2ccccn2)sc1C(=O)O	none (no result: ClpP mod)
CCOCCCNC(=O)CSCc1nc(-c2ccc(SC)cc2)oc1C	DT40 TDP1 no CPT inconclusive, TDP1 cell CPT inconclusive
CCOc1cc(/C=C/C(=O)c2ccc(OC)c(CN3CCOCC3)c2)cc(Br)c1O	IL1B secr inh -96.1, DT40 TDP1 no CPT inconclusive, TDP1 cell CPT inconclusive (no result: ClpP mod)
COc1ccc(C)cc1NC(=O)C1CCN(S(=O)(=O)Cc2ccccc2)CC1	none (no result: IL1B secr inh, DRD3 antagonist)
Cc1cccc(C)c1NC(=O)C(NC(=O)c1ccccn1)c1ccc([N+](=O)[O-])cc1 (stereo not drawn)	DRD3 antagonist -52
CCOC(=O)COc1ccc2c(c1)C(=O)CC(C)(c1cccnc1)O2 (stereo not drawn)	IL1B secr inh inconclusive, ClpP mod 28µM
CC(C)C(=O)NC(c1ccc(Cl)cc1Cl)c1ccc2cccnc2c1O (stereo not drawn)	DT40 TDP1 no CPT 5.17µM, TDP1 cell CPT 6.51µM
COc1ccc(NC(=O)CSC2=Nc3ccccc3C3=NC(CC(=O)NCc4ccco4)C(=O)N23)cc1 (stereo not drawn)	none (no result: IL1B secr inh, DRD3 antagonist)
Cc1cccc2cc(CN(Cc3ccco3)C(c3nnnn3CCc3ccccc3)C(C)C)c(=O)[nH]c12 (stereo not drawn)	DT40 TDP1 no CPT 15µM, TDP1 cell CPT inconclusive
CCn1c(-c2ccccc2F)nc2cc(C(=O)NCc3ccc(C)o3)cc(NC(C)=O)c21	none (no result: IL1B secr inh, D3 ag, ClpP mod, DRD3 antagonist)
Cc1cccc(OCCC(=O)OCC(=O)Nc2c(C)nn(-c3ccccc3)c2C)c1	none

Assay outcomes as filed in PubChem.
